# Source: PubChem BioAssay (Tox21)
# Several values for one entry are separate records, joined by “and”; a condition that tells them apart may be missing. Equal values may be shown once. Results filed as inconclusive are left out. Activity calls are given as the source filed them. Calls follow the shape of the full dose curve.
# Test: p53 small molecule agonists, cell-based qHTS assay with human liver microsomes: qHTS cell viability counter screen (AID 1963579); also: nearly all actives have a fitted effect of over 45% in size
# Conditions: p53RE-bla HCT-116 viability, ATP luminescence, 16 h, HLM; series mostly up to 66 µM; activity change, negative = cytotoxicity: at the top concentration
# Source text: National Center for Advancing Translational Sciences [NCATS]
# Division of Preclinical Innovation [DPI]
# U.S. Environmental Protection Agency [EPA]
# National Institutes of Environmental Health Sciences [NIEHS]
# National Toxicology Program [NTP]
# U.S. Food and Drug Administration [FDA]
# p53, a tumor suppressor protein, is activated following cellular insult, including DNA damage and other cellular stresses. The activation of p53 regulates cell fate by inducing DNA repair, cell cycle arrest, apoptosis, or cellular senescence. The activation of p53, therefore, is a good indicator of DNA damage and other cellular stresses. […] The activation of the reporter gene under culture conditions can be detected by fluorescence intensity. This cell line was used to screen the Tox21 10K compound library in the condition of presence of human liver microsomes and to identify agonists that activate the p53 signaling pathway after in vitro metabolic activation (Ooka et al., Archive of Toxicology 96:1975-1987, 2022).
# Tox21 Assay Protocol Summary:
# The p53RE-bla cells were dispensed at 4,000cells/3ul/well in 1536-well black-clear bottom plates. After the assay plates were incubated at 37 C, 5% CO2 incubator for 5 hours, 23 nL of compounds dissolved in DMSO, positive controls or DMSO only was transferred to the assay plate. Following compound addition, 3 uL of human liver microsomes (XenoTech, Kansas City, KS) at final concentration of 0.5 mg/mL and 1uL of B-Nicotinamide adenine dinucleotide 2'-phosphate (NADPH) at final concentration of 0.5 mg/mL were transferred to the assay plate. The plates were incubated at 37 C for 16 hours. 1 uL of LiveBLAzer detection mixture was added to each well and the plates were incubated at room temperature in the dark for 2 h. Fluorescence intensity at 460 and 530 nm emission and 405 nm excitation were measured by an Envision plate reader. For cell viability readout that measures cytotoxicity, 4 ul/well of CellTiter-Glo reagent was added into the assay plates using a Flying Reagent Dispenser. After 30 min incubation at room temperature, the luminescence intensity in the plates was measured using a ViewLux plate reader.
# % is scaled to controls: 0 for no effect and ±100 for the full control effect; potency is read from the fitted curve at half-maximal effect.
SMILES,"activity change, negative = cytotoxicity",Potency
CCCCCCCCCCCCC(=O)O,-0.772% (inactive),–
OC/C=C/CO,2.84% (inactive),–
C1CCCCC1,-2.34% (inactive),–
Nc1cc(=O)[nH]c(N)n1,11.5% [at 30.3 µM] (inactive),–
CC1(C)C(=O)N(Br)C(=O)N1Cl,-17.4% (inactive),–
O=C(C(=O)c1ccco1)c1ccco1,0.247% (inactive),–
CC(O)CCCCn1c(=O)c2c(ncn2C)n(C)c1=O (stereo not given),-3.78% [at 30.3 µM] (inactive),–
C=COCCOCCOCCOC=C,-2.83% (inactive),–
O=C1OC(=O)c2ccc3c4c(ccc1c24)C(=O)OC3=O,-12.5% (inactive),–
c1ccc2sc(SSN3CCOCC3)nc2c1,–,inactive
CC(=O)Nc1c(I)cc(I)c(C(=O)O)c1I,-15.3% [at 30.3 µM] (inactive),–
CC1(C)C(C=C(Cl)Cl)C1C(=O)OCc1cccc(Oc2ccccc2)c1 (stereo not given),–,inactive
CC(=O)CC(=O)Nc1ccccc1,–,inactive
CC(C)(O)C#CC(C)(C)O,-0.869% (inactive),–
O=C1c2cccc(O)c2C(=O)c2c(O)cccc21,–,inactive
C=CC(C)(O)CC/C=C(\C)CCC=C(C)C (stereo not given),8.83% (inactive),–
Cc1cn([C@H]2C[C@H](F)[C@@H](CO)O2)c(=O)[nH]c1=O,-6.5% [at 30.3 µM] (inactive),–
CCCCN(CCO)CCO,-2.32% (inactive),–
CN(C)c1ccc(C(=C2C=CC(=[N+](C)C)C=C2)c2ccc(N(C)C)cc2)cc1,–,32.2 µM (active) and 40.8 µM (active)
CCCCCCCCC1CCC(=O)O1 (stereo not given),-6.29% (inactive),–

SMILES,"activity change, negative = cytotoxicity",Potency
COCc1ccc(COC)cc1,6.68% (inactive),–
N[C@@H](CCC(=O)Nc1ccc([N+](=O)[O-])cc1)C(=O)O,2.13% (inactive),–
CC(C)=C1CC[C@@H](C)CC1=O,-4.88% (inactive),–
O=C(/N=N/C(=O)OCc1ccccc1)OCc1ccccc1,6.57% (inactive),–
COC(=O)CC(C(C)=O)C(=O)OC (stereo not given),-2.82% (inactive),–
CN(C(=O)c1c(O)c2ccccc2n(C)c1=O)c1ccccc1,-1.46% [at 30.3 µM] (inactive),–
FC(F)(F)/C(=N\OCC1OCCO1)c1ccc(Cl)cc1,-3.06% (inactive),–
Nc1ccc(S(=O)(=O)Nc2ccc(Cl)nn2)cc1,-7.7% [at 30.3 µM] (inactive),–
Cc1cc(O)c(Cl)cc1C,5.48% (inactive),–
CC(C)c1cccc(C(C)C)c1N,-9.78% (inactive),–
CO[C@H]1C=CO[C@@]2(C)Oc3c(C)c(O)c4c(O)c(c(/C=N/N5CCN(C)CC5)c(O)c4c3C2=O)NC(=O)/C(C)=C\C=C[C@H](C)[C@H](O)[C@@H](C)[C@@H](O)[C@@H](C)[C@H](OC(C)=O)[C@@H]1C,–,inactive
O=S(=O)(O)c1ccccc1,–,inactive
CC(=O)[O][Al][O]C(C)=O,-3.83% (inactive),–
CCCC(=O)c1ccccc1,-11.2% (inactive),–
CC(C)(C)S,-2.14% (inactive),–
CCCc1ccc(N)cc1,-7.72% (inactive),–
Cn1c(=O)c2c(ncn2C)n(C)c1=O,–,inactive
CC1CC(O)CC(C)(C)C1 (stereo not given),5.57% (inactive),–
NC(=O)c1ccccc1N,-4.21% (inactive),–
Cc1ccc(C(C)NC(=O)[C@@H](NC(=O)OC(C)C)C(C)C)cc1 (stereo not given in full),3.22% (inactive),–
